# Data as given in PubChem BioAssay AID1224854 (National Center for Advancing Translational Sciences (NCATS), 2016).
# Records with an inconclusive call do not appear. Calls of active or inactive are those of the source. The call rests on the fitted dose curve; in most records, active means well fitted activation curve with a large enough effect; inconclusive means small, poorly fitted or top-dose-only effect; inactive means flat fitted curve, though single readings scatter.
# Experiment: Cell viability assay for measurement of the protective activity of small molecules against cell death caused by Zika virus infection in human astrocytoma cells
# Details: SNB-19 Zika virus cytoprotection, ATP luminescence, 72 h; series mostly up to 46.1 µM; protection from virus-induced cell death: at the top concentration
# Excerpt: National Center for Advancing Translational Sciences [NCATS] Johns Hopkins University School of Medicine Florida State University Assay Overview: Zika virus infection causes cell death in certain cell types including human neural progenitor cells (hNPCs), astrocytes, and astrocytoma cell line (SNB-19). This cell viability assay measures the ATP content (level) in human astrocytoma cells (SNB-19) using a luminescence readout that is proportional to viable cell numbers. Decrease in the luminescence signal after Zika virus infection indicates the cell death caused by Zika virus. Small molecule inhibitors […] the decreased luminescence signal after Zika virus infection, indicating the protective effect of that small molecule on the cell death caused by Zika virus infection. This observed protective effect of small molecules against Zika virus induced cell death may result from inhibition of virus replication or cellular response to the virus infection.
# Assay Protocol Summary: The medium for SNB-19 cells is composed of RPMI 1640 (ATCC, Cat.# 30-2001), 10% fetal bovine serum (FBS) (GE healthcare Life Sciences, Cat.# SH30071.03), and 1% Pen/Strep (Gibco, Cat.# 15140-122). The ATP content assay kit (PerkinElmer, Cat.# 6016731) was used to determine cell viability. The reagent was reconstituted and prepared as described by the manufacturer. Cells were seeded in 384- or 1536-well assay plates and cultured at 37 C with 5% CO2 for 16 to 20 hours. The typical cell seeding density in the 1536-well plate assay is 250 cells/well in 3ul medium for SNB-19 cells in tissue culture treated plates. Compounds were added to cells and incubated for one hour before addition of ZIKV solution to cells (2 FFU/cell). After incubation at 37 C with 5% CO2 for 72 hours, the reagent mixture of the ATP content assay kit was added to each well, followed by incubation at room temperature for 10 minutes. The luminescence intensity of the assay plates was measured using a ViewLux plate reader (PerkinElmer). […] The percentage inhibitions of the decreased cell viability by small molecule inhibitors were then calculated.
Structure (SMILES),protection from virus-induced cell death,Potency
Cc1csc(NC(=O)c2sc3nc4c(c(C(F)(F)F)c3c2N)CCC4)n1,-15% (inactive),–
Cc1oncc1C(=O)Nc1ccc(C(F)(F)F)cc1,-6.36% (inactive),–
Clc1ccccc1-c1nc(-c2ccncc2)no1,-3.86% (inactive),–
Cc1nc(N)sc1-c1ccnc(Nc2ccc(N3CCOCC3)cc2)n1,22% (inactive),–
O=C1C(Cl)=C(NCCN2CCOCC2)C(=O)c2ncccc21,-21% (inactive),–
COc1cccc(-c2cc(=O)c3ccccc3o2)c1N,-13.9% (inactive),–
Nc1ccc2c(c1)CN1C(=O)c3ccccc3C1=N2,-13.3% [at 23.8 µM] (inactive),–
CC1(C)Cc2c(sc(NC(=S)NC(=O)c3ccccc3)c2C(=O)O)CO1,10.2% (inactive),–
O=C(O)CCC(=O)c1ccc(-c2ccccc2)cc1,-4.58% (inactive),–
O=C(c1ccccc1)c1ccc2n1CCC2C(=O)O (stereo not given),17.1% (inactive),–
Cc1cccc(/C=C/c2ccccc2)n1,-0.0925% (inactive),–
O=S(=O)(O)c1ccc2nc(-c3ccccc3)[nH]c2c1,-10.1% (inactive),–
CC(O)=C(C#N)C(=O)Nc1ccc(C(F)(F)F)cc1,-10% (inactive),–
O=c1cc(-c2ccccc2)oc2cc(O)cc(O)c12,-4.33% (inactive),–
O=C(Oc1ccccc1)c1cccc(C(=O)Oc2ccccc2)c1,3.11% [at 96.3 µM] (inactive),–
Cc1cc(O)c2c(c1)C(=O)c1cc(O)cc(O)c1C2=O,7.3% (inactive),–
Cc1ccc(C(=O)c2ccc(CC(=O)O)n2C)cc1,15.6% (inactive),–
CCCS(=O)c1ccc2nc(NC(=O)OC)[nH]c2c1 (stereo not given),4.13% (inactive),–
c1ccc2[nH]c(-c3cscn3)nc2c1,-1.36% (inactive),–
O=C(O)c1cc([N+](=O)[O-])ccc1NCCCc1ccccc1,0.997% (inactive),–

Structure (SMILES),protection from virus-induced cell death,Potency
CC(C(=O)O)c1ccc(-c2ccccc2)c(F)c1 (stereo not given),-3.91% (inactive),–
C=CCCCCCCCCC(=O)O,-10.8% (inactive),–
COc1ccc(-c2coc3cc(O)ccc3c2=O)cc1,-7.12% (inactive),–
O=C1NC(=O)C(=Cc2ccc(-c3ccc(F)cc3)o2)S1,-4.09% (inactive),–
Cc1c(C(=O)O)c(O)cc2c1C(=O)c1c(O)c([C@@H]3O[C@H](CO)[C@@H](O)[C@H](O)[C@H]3O)c(O)c(O)c1C2=O,-5.16% (inactive),–
O=C(O)c1ccccc1Nc1cccc(C(F)(F)F)c1,-13.1% (inactive),–
O=C(O)c1ccccc1NCCc1ccccc1,7.39% (inactive),–
Oc1ccc(/C=C/c2cc(O)cc(O)c2)cc1,-18.6% (inactive),–
COc1ccnc2c1CCCCC2S(=O)c1nc2ccccc2[nH]1 (stereo not given),9.31% (inactive),–
COc1ccc(NC(=O)/C=C/c2ccc(Cl)cc2)cc1,6.63% (inactive),–
O=C(Nc1cc2cc[nH]c2cn1)c1ccccc1,-20.2% (inactive),–
CCCSc1ccc2nc(NC(=O)OC)[nH]c2c1,1.59% (inactive),–
COc1cc2nc(-c3ccc(N4CCN(C)CC4)cc3)nc(NCCN3CCOCC3)c2cc1OC,–,1.95 µM (active)
O=C1c2ccccc2C(=O)c2c(NCCc3ccc(O)cc3)ccc(NCCc3ccc(O)cc3)c21,–,19.5 µM (active)
CCCCCCOc1ccccc1C(N)=O,0.0427% (inactive),–
Nc1ccc(-c2ccc3ccccc3n2)cc1,-18.9% (inactive),–
O=C1C[C@@H](c2ccc(O)cc2)Oc2cc(O)cc(O)c21,-7.24% (inactive),–
COc1cc2nc(N3CCN(C(=O)C4CCCO4)CC3)nc(N)c2cc1OC (stereo not given),-1.91% (inactive),–
CCN1/C(=C/C=C/c2sc3ccccc3[n+]2CC)Sc2ccccc21,10.8% [at 23.8 µM] (inactive),–
CN(C)c1ccc2cc(C(=O)N[C@@H](CCCN=C(N)CCl)C(=O)NCc3ccccc3)ccc2c1,–,4.35 µM (active)
